Measurements: PubChem BioAssay AID493203 (National Center for Advancing Translational Sciences (NCATS), 2011)
Inconclusive results are not listed. Values without a mark were called inactive. Active and inactive are the calls of the source. Calls come from the whole dose curve; as a rule, active = well fitted activation curve with a large enough effect; inconclusive = small, poorly fitted or top-dose-only effect; inactive = flat fitted curve, though single readings scatter.

assay: qHTS Assay for NPC1 Promoter Activators: Initial hit validation from the primary screen; settings: Huh7 NPC1 promoter-luciferase reporter, luminescence, 24 h; series mostly up to 46.1 µM; activity, positive = activation: at the top concentration;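 for activity, positive = activation: reporter driven by the mutant form of the NPC1 promoter; % of control where 0% means no effect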
From the text: NIH Chemical Genomics Center [NCGC] NIH Molecular Libraries Probe Production centers Network [MLPCN] MLPCN Grant: MH089375-01A1 Assay Submitter (PI): Yiannis A. Ioannou NCGC Assay Overview: Niemann Pick Type C (NPC) is a rare neurodegenerative lipidosis that is characterized by lipid storage in the endosomal/lysosomal system. Treatment modalities for this devastating disease are currently non-existent due to the severe obstacles associated with accessing the central nervous system with proteins or genes. The majority of mutations causing NPC disease are missense mutations that are distributed throughout the length of the NPC1 protein, with the most prevalent being the I1061T allele. Although NPC1 mutant proteins may be functional, they are typically trapped in the ER due to misfolding. […] We have developed and optimized a cell based luciferase reporter assay in 1536 well format for the identification of up-regulators of the mutant NPC1 promoter. This assay presents data on the validation of hits from the primary screen.
The NPC1 promoter is cloned in front of the luciferase reporter gene, therefore NPC promoter activation results in luciferase expression. Frozen stock of the NPC1 promoter transfected Huh7 cells were obtained from the laboratory of Dr. Yiannis Ioannou (The Mount Sinai School of Medicine, New York, NY). Cells were propagated and maintained at NCGC in medium containing RPMI-1640 supplemented with 10% FBS, 2mM L-glutamine, and 50ug/ml penicillin/streptomycin. Cells were harvested in and plated for assays in OP-MEM I reduced-serum medium supplemented with 10% FBS. The Amplite luciferase reporter gene assay kit was purchased from ABD Bioquest and prepared/stored according to manufacturers recommendations. qHTS Assay Setup: 1. Dispensed 5ul of Huh7 cells stably expressing NPC1-luciferase at a density of 1500 cells per well 1536-well plates. 2. Incubate cells at 37C, 5% CO2, and 95% humidity for 2 hours. 3. Transferred 23nl per well of compound in DMSO solution. 4. Incubated at 37C, 5% CO2, and 95% humidity for 24 hours. 5. Dispensed 3ul per well of Amplite reagent(ABD Bioquest) per well. 6. Incubate at ambient for 10 minutes. 7. Read using the luminescence protocol on the ViewLux plate reader (Perkin Elmer).
Potency is the fitted concentration of half-maximal effect.

| SMILES | Potency | activity, positive = activation |
| --- | --- | --- |
| O=C(CSc1nnc(-c2ccccn2)o1)Nc1ccccc1F | 1120 nM (active) | – |
| Nc1ccccc1C(=O)N/N=C1/C2CN3CCN(C2)CC1(Cc1ccccc1)C3 | – | 0.692% |
| CCOc1cc(C2C(C#N)=C(N)Oc3n[nH]c(C)c32)ccc1OCCN1CCOCC1 (stereo not given) | – | -5.42% |
| Cc1ccc(NC(=O)NC(=O)c2ccccc2)cc1F | 499 nM (active) | – |
| CCOC(=O)CSc1nc2cc(C)ccc2cc1C#N | 499 nM (active) | – |
| COc1cccc(NC(=O)CN2C(=O)CSc3ccc(S(=O)(=O)N4CCC(C)CC4)cc32)c1 | – | -15.8% |
| CC(=O)c1cccc(NC(=O)N2CCOCC2)c1 | – | 4.65% |
| Cc1nnc2n(c1=O)N=C(c1ccc(Cl)cc1)CS2 | 1120 nM (active) | – |
| O=C(CCS(=O)(=O)c1ccccc1)Nc1ccc(-c2nc3ccccc3s2)cc1 | 158 nM (active) | – |
| CCOC(=O)c1ccccc1NC(=O)CSc1nnc(Cc2cccn2C)n1-c1ccc(F)cc1 | – | -12.2% |
| Cc1cccc(NC(=O)CSc2nc3ccccc3o2)c1 | – | 13.4% |
| COc1ccc(-c2csc(N(CCCN(C)C)C(=O)c3ccccc3C)n2)cc1 | – | -14.9% |
| CN(C)C(CNC(=O)CNC(=O)c1ccc2ccccc2c1)c1ccccc1 (stereo not given) | – | -0.761% |
| CCN(C(=O)COC(=O)c1ccc(C=O)cc1)c1c(N)n(Cc2ccccc2)c(=O)[nH]c1=O | – | -1.43% |
| O=C(CCc1cccc(Cl)c1)NC1CCCN(Cc2ccccc2F)C1 (stereo not given) | – | -12.9% |
| CC(C)(C)C(=O)N/C(N)=N/c1nc2ccccc2o1 | 499 nM (active) | – |
| O=C(CSc1nnc(-c2ccccc2)o1)Nc1ccccc1F | 250 nM (active) | – |
| O=C(CCNC(=O)c1ccc(Br)o1)NCc1ccc(Cl)cc1 | – | -0.949% |
| N#C/C(=N\Nc1ccc(Cl)cc1)C(=N)N1CCCCC1 | 281 nM (active) | – |
| COc1ccc(NC(=O)CCCN2C(=O)C(c3ccccc3)Oc3cccnc32)cc1OC (stereo not given) | – | -7.4% |

| SMILES | Potency | activity, positive = activation |
| --- | --- | --- |
| O=C(NCCc1ccccc1)c1cc2ncc(Br)cn2n1 | 14100 nM (active) | – |
| COC(=O)c1ccccc1NC(=O)c1ccc(-c2ccc(Br)cc2)o1 | – | -2.77% |
| C=CCn1c(C)nnc1SCC(=O)Nc1nccs1 | – | 8.91% |
| O=C(NCCc1c[nH]c2ccccc12)C(=O)NCC(c1ccco1)N1CCN(c2ccccc2F)CC1 (stereo not given) | – | 0.564% |
| COc1ccc(C)cc1N(C(=O)CNC(=O)c1ccco1)C(C(=O)NC1CCCC1)c1cccnc1 (stereo not given) | – | -7.29% |
| O=C(C[N+]1(CC#Cc2ccccc2)CCCCC1)c1ccccc1 | – | -0.776% |
| Brc1ccccc1-c1nnc(CSc2nnc3sc4ccccc4n23)o1 | – | 11.6% |
| COCCNC(=O)C1CCC(CNS(=O)(=O)c2ccc(F)cc2)CC1 (stereo not given) | – | 1.82% |
| COc1ccc(/C=C\c2onc(C)c2S(=O)(=O)N2CCC(C(=O)NCCC(C)C)CC2)cc1 | – | -0.647% |
| CC1CN(C(=O)c2ccncc2)CC(C)O1 (stereo not given) | – | -2.47% |
| CCN(CC)S(=O)(=O)c1ccc(NCc2ccccn2)nc1 | – | 4.73% |
| CN(C)C(=O)[C@H]1C[C@H]1[C@@H](O)[C@H](CO)NC(=O)[C@H](COCc1ccccc1)NC(=O)OC(C)(C)C | – | -3.05% |
| Cc1ccc(NC(=O)c2ncc(Cl)c(Cl)c2Cl)cc1C | – | 5.4% |
| CCCOC(=O)Cn1cnc2scc(-c3ccc(OC)cc3)c2c1=O | – | -5.85% |
| Cn1c(CCN2CCN(c3ccccc3)CC2)nc2cc(NC(=O)c3ccco3)ccc21 | – | 7.93% |
| COc1cccc(C2Nc3ccccc3NC3=C2C(=O)CC(C)(C)C3)c1 (stereo not given) | – | 8.81% |
| O=C(CSc1nnc(-c2ccccn2)o1)Nc1ccccc1Cl | 1250 nM (active) | – |
| O=C(Nc1ccc(-c2nc3cccnc3s2)cc1)c1ccc(Cl)nc1 | 1250 nM (active) | – |
| CC1(C)CC(=O)c2c(O)c(-c3ccccc3)c(=O)n(-c3ccccc3)c2C1 | – | 4.96% |
| Cc1nc(SCC(=O)NC(=O)NC(C)(C)C)nc(C)c1C | – | 1.65% |
